LNCaP diff act: LNCaP prostate cell differentiation activation. flow cytometry side scatter, 4 d. side scatter shift, % at 10 µM. 0.56% of 24,000 active;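 active = side scatter shift above 30%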;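 also: androgen-responsive LNCaP prostate cancer cells in charcoal-stripped serum medium; percent of cells past a gate set so DMSO wells show 10% shift; higher shift means more granular cells and more differentiation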
QS inhibitor: inhibitors of bacterial quorum sensing in S. aureus; inhibition, % at 2 µM; S. aureus RN6390 RNAIII-GFP reporter, AIP-induced, flow cytometry 3 h; 0.3% of 24,000 active; AID 527;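 active = share of bacteria positive for the green fluorescent reporter and its mean brightness both inhibited by 50% or more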;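 also: 0% = AIP-stimulated control and 100% = unstimulated bacteria without AIP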
26S disassembly: blocks ATP-dependent breakdown of the yeast 26S proteasome | AID 751 | anti-FLAG beads, GFP-proteasome disassembly, flow cytometry | 0.2% of 24,000 active | inhibition of disassembly, % (test concentration not listed);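 active = inhibition of disassembly above about 33%, limit read from the data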;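 also: plate controls were ATP control with full disassembly for no effect and ATP-gamma-S intact proteasomes for full effect; higher percent means more bead fluorescence retained so stronger block of disassembly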
The depositor's hits bear a star; . = no result shown. Most compounds without a hit are left out; they make up all but 0.91% or so of the library.

SMILES	LNCaP diff act	QS inhibitor	26S disassembly
COc1ccc(C(O)C(CC(=O)NCCCOC(C)C)C(=O)NCCCOC(C)C)cc1OC (stereo not drawn)	2	-1	0
O=C(Nc1nc2c(s1)CCc1ccccc1-2)c1cccs1	2	79*	1
Cc1nn(Cc2ccc(F)cc2)c(C)c1NC(=O)c1cc(-c2ccc3c(c2)OCO3)on1	30*	-4	-1
O=C(OCCn1cncn1)c1cc2ccccc2oc1=O	9	2	1
Cn1nc(-c2ccc(Cl)cc2)c2cc(C(=O)NCC3CCCO3)sc21 (stereo not drawn)	10	-5	1
CC(=O)c1sc(N2C(=O)c3oc4ccccc4c(=O)c3C2c2ccc(C)o2)nc1C (stereo not drawn)	13	0	0
COc1ccccc1CNC(=O)CS(=O)Cc1nc(-c2ccccc2C)oc1C (stereo not drawn)	8	0	165*
Cc1cccn2c(=O)c3cc(C(=O)NCc4ccccc4)c(=N)n(CCCN4CCOCC4)c3nc12	58*	4	1
CC(C)(C)OC(=O)N1CCC(C(=O)N2CCCCCC2)CC1	31*	1	-1
Cc1nnc(NCc2n[nH]c(=O)c3ccccc23)c2ccccc12	33*	2	-3
CC(NC(=O)C1CCCN(S(=O)(=O)c2cnc[nH]2)C1)c1ccccc1 (stereo not drawn)	12	2	-1
CCOC(=O)C(CC)Sc1nc(-c2ccc(OC)cc2)nc2c1c(=O)n(C)c(=O)n2C (stereo not drawn)	19	2	1
O=C(NCC(c1cccnc1)N1CCOCC1)c1cccc(Cl)c1 (stereo not drawn)	.	-2	-3
CC(=O)N1CCN=C1SCc1ccc(Cl)cc1	7	-2	0
Cc1noc(/C=C/c2ccco2)c1S(=O)(=O)N1CCC(C(=O)NCc2ccco2)CC1	11	-2	-1
COc1ccc(CNC(=O)CS(=O)Cc2nc(-c3ccccc3C)oc2C)cc1 (stereo not drawn)	18	0	6
Cc1ccc2[nH]c(=O)c(CN(CCN3CCOCC3)C(=O)Nc3ccc(F)cc3)cc2c1	.	-2	.
O=c1cc(N2CCN(c3ccc(F)cc3)CC2)[nH]c(=O)n1C1CCCCC1	34*	4	5
N#Cc1cnc(SCC(=O)c2ccccc2)nc1N	7	0	15
N#Cc1cnc(SCCc2ccccc2)nc1N	21	-3	88*
Cc1cccc(NC(=O)Cn2cnc3sc(C)c(S(=O)(=O)N4CCC(C)CC4)c3c2=O)n1	6	-8	1
Cc1ccc2nc(NC(=O)C3CCN(S(=O)(=O)c4cccc5nsnc45)CC3)sc2c1	1	2	0
O=C(O)CCc1cc(I)c(Oc2ccc(O)c(I)c2)c(I)c1	7	88*	0
CCOC(=O)N1CCC(Nc2nc3ccccc3n3nnnc23)CC1	9	1	4
CCC(=O)O[C@@H]1CC(=O)O[C@H](C)CC=CC=C[C@@H](O)[C@H](C)C[C@H](CC=O)[C@H](O[C@H]2O[C@H](C)[C@@H](O[C@H]3C[C@@](C)(O)[C@@H](OC(=O)CC)[C@H](C)O3)[C@H](N(C)C)[C@H]2O)[C@H]1OC	9	51*	0
SMILES	LNCaP diff act	QS inhibitor	26S disassembly
O=S(=O)(Nc1cccc2ncccc12)c1cccs1	34*	-4	-2
N#CC1=C(N)N(c2ccc(Oc3ccccc3)cc2)C(=O)C1	7	-1	-1
COCCn1c(=N)c(C(=O)NCCc2ccccc2)cc2c(=O)n3cccc(C)c3nc21	10	0	4
Cc1oc(-c2ccc(Cl)cc2)nc1CS(=O)CC(=O)NCCN1CCCC1 (stereo not drawn)	11	-1	154*
COc1ccc(N2CCN(CCNC(=O)c3ccc(NC(=O)C4CCCO4)cc3)CC2)cc1 (stereo not drawn)	9	2	-1
CCOC(=O)c1ccc(NC2OC(=O)c3ccccc32)cc1 (stereo not drawn)	18	-1	-1
O=C(NCC1CCCO1)c1ccc(CS(=O)(=O)Cc2ccc(F)cc2)o1 (stereo not drawn)	6	-2	-1
Cc1cc(C)c(S(=O)(=O)NCc2cn3c(C)csc3n2)cc1C	7	-2	-1
CN(C(=O)COc1cc(=O)n(C)c2ccccc12)c1ccc(Br)cc1	12	-2	0
CCOC(=O)C1CCCN(C(=O)c2ccc3c(c2)NC(=O)C(N2CCOCC2)S3)C1 (stereo not drawn)	12	3	-1
Cc1ccc(-c2nc(CS(=O)CC(=O)NCCN3CCCC3)c(C)o2)cc1 (stereo not drawn)	7	-10	0
COC(=O)c1ccccc1NC(=O)c1cnc2sccn2c1=O	9	-2	-10
Cc1ccc(Cn2nc(C)c(NC(=O)c3cc(-c4ccc5c(c4)OCO5)on3)c2C)cc1	9	1	0
C[C@@H]1CCC[C@H](C)N1NC(=O)c1ccc(Cl)c(S(N)(=O)=O)c1	3	1	0
O=C(C1CCC1)N1CCc2cc(S(=O)(=O)NCCN3CCN(c4ccccc4F)CC3)ccc21	12	0	1
Cc1ccc2c(c1)c1c(n2CC(O)CNC(CO)(CO)CO)CCCC1 (stereo not drawn)	30*	0	-2
CCN(CC)S(=O)(=O)c1ccc2[nH]cc(C(=O)NCCC3=CCCCC3)c(=O)c2c1	10	15	1
O=S(=O)(NCCc1ccccn1)c1cccs1	5	-1	0
O=C(Nc1ccccc1)N(CCCN1CCOCC1)Cc1cc2cc3c(cc2[nH]c1=O)OCCO3	9	2	-4
O=c1cc(N2CCC3(CC2)OCCO3)[nH]c(=O)n1C1CCCCC1	10	-10	2
CN1CCN(CCCNC(=O)c2cc3c(-c4ccc(Cl)cc4)nn(C)c3s2)CC1	57*	3	-1
O=C1CCN(C(=O)c2ccccc2)C2CCCCC12 (stereo not drawn)	3	-1	-1
Cc1cccc2cc(C#N)c(SCCN3CCCCC3)nc12	40*	25	10
COc1ccccc1NC(=O)NCCN1C(=O)C2C3C=CC(C3)C2C1=O (stereo not drawn)	12	0	-2
CCn1c(Oc2ccc(Oc3ncc(Cl)cc3Cl)cc2)nc2c1c(=O)n(C)c(=O)n2C	6	-2	1
SMILES	LNCaP diff act	QS inhibitor	26S disassembly
Cc1ccc(-c2c3c(=O)n(C)c(=O)n(C)c3c3c(C)cc(C)nn23)cc1	6	0	1
Cc1noc(/C=C/c2ccco2)c1S(=O)(=O)N1CCC(C(=O)N2CCc3ccccc3C2)CC1	43*	-2	42*
COC(=O)Cn1c2c(c3cc(C)ccc31)CCCC2	9	1	-1
N[C@@H](Cc1cc(I)c(Oc2ccc(O)c(I)c2)c(I)c1)C(=O)O	4	21	0
Cc1cc(NC(=O)c2noc3c2CCc2ccccc2-3)n(-c2ccccc2)n1	35*	-5	0
COC(=O)C(Cc1ccccc1)NC(=O)CSc1nc(N)cc(=O)[nH]1 (stereo not drawn)	8	-3	2
O=C(NCC(c1cccnc1)N1CCN(c2ccccc2F)CC1)c1cccc(Cl)c1 (stereo not drawn)	1	59*	-3
